Seven molecules from ChEMBL document CHEMBL1961873, “Compounds: GSK PKIS; Assays: Nanosyn kinase panel” (2012) can be followed below.

What is called inhibition is the change of the read-out against control, counted positive when it falls.

The target of experiment [1] is Dual specificity protein kinase CLK3 (Homo sapiens) (UniProt P49761). To be noted: at 1 µM.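 Further: each value is the mean inhibition of CLK3.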
Experiment [2] addresses Dual specificity tyrosine-phosphorylation-regulated kinase 1A (Homo sapiens) (UniProt Q13627). Conditions: at 0.1 µM.
For experiment [3] the target is unchanged. To be noted: at 1 µM.
Experiment [4] addresses Dual specificity tyrosine-phosphorylation-regulated kinase 1B (Homo sapiens) (UniProt Q9Y463). To be noted: at 0.1 µM.
The target is the same in experiment [5]. Conditions: at 1 µM.
Experiment [6] concerns the target T1, Dual specificity tyrosine-phosphorylation-regulated kinase 2 (Homo sapiens) (UniProt Q92630).
T1 sequence (whole entry): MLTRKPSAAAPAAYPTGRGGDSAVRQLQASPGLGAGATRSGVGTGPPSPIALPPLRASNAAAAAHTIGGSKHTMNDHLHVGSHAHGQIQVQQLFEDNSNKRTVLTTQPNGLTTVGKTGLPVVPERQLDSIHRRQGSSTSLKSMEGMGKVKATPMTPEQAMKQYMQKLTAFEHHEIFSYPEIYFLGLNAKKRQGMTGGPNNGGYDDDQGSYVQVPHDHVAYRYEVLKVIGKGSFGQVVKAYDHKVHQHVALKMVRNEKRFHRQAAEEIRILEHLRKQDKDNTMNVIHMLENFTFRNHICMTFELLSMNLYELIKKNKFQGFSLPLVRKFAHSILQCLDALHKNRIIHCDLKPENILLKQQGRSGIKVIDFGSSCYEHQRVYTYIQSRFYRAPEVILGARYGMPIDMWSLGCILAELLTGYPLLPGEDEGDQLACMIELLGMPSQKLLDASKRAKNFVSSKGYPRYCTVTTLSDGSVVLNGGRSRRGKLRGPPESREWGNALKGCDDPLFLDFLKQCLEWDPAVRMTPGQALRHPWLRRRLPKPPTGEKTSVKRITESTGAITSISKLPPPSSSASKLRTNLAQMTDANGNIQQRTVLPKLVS
To be noted: at 0.1 µM.

In experiment [7] the target is T1, Dual specificity tyrosine-phosphorylation-regulated kinase 2 (Homo sapiens). Conditions: at 1 µM.
Experiment [8] addresses Glycogen synthase kinase-3 alpha (Homo sapiens) (UniProt P49840). Conditions: at 0.1 µM.
Experiment [9] has the same target. Conditions: at 1 µM.
The target in experiment [10] is Glycogen synthase kinase-3 beta (Homo sapiens) (UniProt P49841). To be noted: at 0.1 µM.
Glycogen synthase kinase-3 beta (Homo sapiens), sequence (P49841 whole entry, looked up): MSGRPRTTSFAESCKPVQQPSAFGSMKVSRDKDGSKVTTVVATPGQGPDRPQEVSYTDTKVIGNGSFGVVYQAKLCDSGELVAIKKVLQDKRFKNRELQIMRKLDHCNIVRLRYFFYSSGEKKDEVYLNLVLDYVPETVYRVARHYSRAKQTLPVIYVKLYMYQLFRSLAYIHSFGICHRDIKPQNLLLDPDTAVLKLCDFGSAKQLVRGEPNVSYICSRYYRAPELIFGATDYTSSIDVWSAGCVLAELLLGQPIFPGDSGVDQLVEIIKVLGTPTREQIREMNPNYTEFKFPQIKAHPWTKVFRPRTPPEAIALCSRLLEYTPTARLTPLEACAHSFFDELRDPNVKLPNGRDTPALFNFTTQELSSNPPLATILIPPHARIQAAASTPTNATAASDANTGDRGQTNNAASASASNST
Experiment [11] has the same target. Conditions: at 1 µM.
In experiment [12] the target is Homeodomain-interacting protein kinase 1 (Homo sapiens) (UniProt Q86Z02). To be noted: at 0.1 µM.
Homeodomain-interacting protein kinase 1 (Homo sapiens), sequence (Q86Z02 whole entry, looked up): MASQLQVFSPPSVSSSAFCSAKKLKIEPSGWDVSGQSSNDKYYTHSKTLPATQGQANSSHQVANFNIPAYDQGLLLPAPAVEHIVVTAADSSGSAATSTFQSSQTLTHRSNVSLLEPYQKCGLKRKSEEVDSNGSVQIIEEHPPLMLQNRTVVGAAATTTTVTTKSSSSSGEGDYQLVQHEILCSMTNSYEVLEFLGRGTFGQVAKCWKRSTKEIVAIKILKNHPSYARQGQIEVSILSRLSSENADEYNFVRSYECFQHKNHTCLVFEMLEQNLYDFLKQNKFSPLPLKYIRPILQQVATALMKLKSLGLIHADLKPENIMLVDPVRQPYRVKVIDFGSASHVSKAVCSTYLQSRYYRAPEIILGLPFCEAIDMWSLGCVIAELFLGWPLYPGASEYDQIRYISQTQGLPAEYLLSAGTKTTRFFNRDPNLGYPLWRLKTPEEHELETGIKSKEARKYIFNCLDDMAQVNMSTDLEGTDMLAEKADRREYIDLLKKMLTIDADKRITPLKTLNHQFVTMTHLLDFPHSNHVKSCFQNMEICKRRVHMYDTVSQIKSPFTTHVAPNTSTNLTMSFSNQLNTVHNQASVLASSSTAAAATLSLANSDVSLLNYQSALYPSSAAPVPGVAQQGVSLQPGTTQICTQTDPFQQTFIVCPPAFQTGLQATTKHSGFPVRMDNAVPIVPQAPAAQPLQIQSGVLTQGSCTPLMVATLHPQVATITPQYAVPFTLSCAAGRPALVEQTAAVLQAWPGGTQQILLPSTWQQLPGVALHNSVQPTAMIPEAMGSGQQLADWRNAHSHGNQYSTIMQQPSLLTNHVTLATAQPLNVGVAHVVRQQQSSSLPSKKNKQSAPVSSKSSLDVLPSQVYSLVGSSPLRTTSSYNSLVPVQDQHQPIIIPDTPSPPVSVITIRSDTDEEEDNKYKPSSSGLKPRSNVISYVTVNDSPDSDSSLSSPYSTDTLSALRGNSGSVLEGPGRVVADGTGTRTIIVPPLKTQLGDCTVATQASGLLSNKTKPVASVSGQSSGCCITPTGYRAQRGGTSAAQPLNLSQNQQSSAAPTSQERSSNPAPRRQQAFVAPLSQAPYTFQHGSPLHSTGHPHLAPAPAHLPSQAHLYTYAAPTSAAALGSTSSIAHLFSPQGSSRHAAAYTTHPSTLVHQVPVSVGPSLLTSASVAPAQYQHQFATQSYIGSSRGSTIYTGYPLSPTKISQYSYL
For experiment [13] the target is unchanged. To be noted: at 1 µM.
In experiment [14] the target is T2, Homeodomain-interacting protein kinase 4 (Homo sapiens) (UniProt Q8NE63).
T2 sequence (whole entry): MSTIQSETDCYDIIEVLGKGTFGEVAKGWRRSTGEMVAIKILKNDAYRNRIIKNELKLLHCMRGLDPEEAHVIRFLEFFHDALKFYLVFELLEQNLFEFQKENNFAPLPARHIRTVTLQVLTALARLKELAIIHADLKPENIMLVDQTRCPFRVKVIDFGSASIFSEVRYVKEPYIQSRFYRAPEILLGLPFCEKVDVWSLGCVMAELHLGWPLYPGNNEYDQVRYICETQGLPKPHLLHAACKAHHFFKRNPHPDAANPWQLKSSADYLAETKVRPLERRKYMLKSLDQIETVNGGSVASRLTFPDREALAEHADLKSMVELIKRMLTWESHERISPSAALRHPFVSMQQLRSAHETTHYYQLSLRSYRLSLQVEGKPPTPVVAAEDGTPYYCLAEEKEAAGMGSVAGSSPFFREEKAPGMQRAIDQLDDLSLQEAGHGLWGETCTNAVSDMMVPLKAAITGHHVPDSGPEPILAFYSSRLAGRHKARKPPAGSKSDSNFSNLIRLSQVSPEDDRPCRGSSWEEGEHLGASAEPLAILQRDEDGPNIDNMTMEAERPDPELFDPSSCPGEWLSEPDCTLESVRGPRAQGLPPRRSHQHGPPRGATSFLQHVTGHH
To be noted: at 0.1 µM.

For experiment [15], the target named is T2, Homeodomain-interacting protein kinase 4 (Homo sapiens). Conditions: at 1 µM.
The target of experiment [16] is Mitogen-activated protein kinase 9 (Homo sapiens) (UniProt P45984). To be noted: at 0.1 µM.
Mitogen-activated protein kinase 9 (Homo sapiens), sequence (P45984 whole entry, looked up): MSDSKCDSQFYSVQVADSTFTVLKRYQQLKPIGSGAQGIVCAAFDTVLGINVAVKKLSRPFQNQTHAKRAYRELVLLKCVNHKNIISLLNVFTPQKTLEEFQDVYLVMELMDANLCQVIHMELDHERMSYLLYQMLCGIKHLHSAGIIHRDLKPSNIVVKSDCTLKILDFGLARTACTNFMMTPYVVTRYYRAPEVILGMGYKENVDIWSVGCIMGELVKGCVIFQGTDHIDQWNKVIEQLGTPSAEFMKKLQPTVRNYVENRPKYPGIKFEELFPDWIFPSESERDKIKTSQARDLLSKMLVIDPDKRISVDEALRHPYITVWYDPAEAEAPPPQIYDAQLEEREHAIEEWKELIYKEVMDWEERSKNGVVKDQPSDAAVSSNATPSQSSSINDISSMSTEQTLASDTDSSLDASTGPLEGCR
Experiment [17] has the same target. Conditions: at 1 µM.
Experiment [18] concerns the target Mitogen-activated protein kinase 1 (Homo sapiens) (UniProt P28482). Conditions: at 0.1 µM.
Experiment [19] has the same target. Conditions: at 1 µM.
In experiment [20] the target is Mitogen-activated protein kinase 3 (Homo sapiens) (UniProt P27361). To be noted: at 0.1 µM.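 Further: each value is a mean inhibition figure.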
Mitogen-activated protein kinase 3 (Homo sapiens), sequence (P27361 whole entry): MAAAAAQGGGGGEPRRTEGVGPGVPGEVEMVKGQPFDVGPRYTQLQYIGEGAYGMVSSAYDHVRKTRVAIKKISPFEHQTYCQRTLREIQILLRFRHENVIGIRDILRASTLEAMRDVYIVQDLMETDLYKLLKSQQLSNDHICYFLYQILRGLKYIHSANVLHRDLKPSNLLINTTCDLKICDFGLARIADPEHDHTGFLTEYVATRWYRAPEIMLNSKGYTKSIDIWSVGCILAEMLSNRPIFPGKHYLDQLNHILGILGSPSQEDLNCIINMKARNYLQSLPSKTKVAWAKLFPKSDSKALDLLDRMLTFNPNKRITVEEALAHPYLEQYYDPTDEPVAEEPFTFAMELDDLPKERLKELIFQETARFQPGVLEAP

Glycogen synthase kinase-3 alpha (Homo sapiens), sequence (P49840 2-483 limits assumed): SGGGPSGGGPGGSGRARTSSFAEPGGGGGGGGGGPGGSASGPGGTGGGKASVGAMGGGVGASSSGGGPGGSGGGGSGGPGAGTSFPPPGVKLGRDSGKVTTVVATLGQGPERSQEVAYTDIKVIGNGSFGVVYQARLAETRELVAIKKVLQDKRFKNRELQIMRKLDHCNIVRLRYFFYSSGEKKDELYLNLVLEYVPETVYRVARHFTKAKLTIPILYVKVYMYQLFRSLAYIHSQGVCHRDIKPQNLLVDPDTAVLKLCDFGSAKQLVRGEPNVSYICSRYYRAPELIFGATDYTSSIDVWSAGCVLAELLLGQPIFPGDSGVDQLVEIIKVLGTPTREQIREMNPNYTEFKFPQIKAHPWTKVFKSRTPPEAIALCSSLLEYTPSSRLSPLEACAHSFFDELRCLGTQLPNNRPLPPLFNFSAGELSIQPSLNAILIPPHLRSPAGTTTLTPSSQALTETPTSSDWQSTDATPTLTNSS
Mitogen-activated protein kinase 1 (Homo sapiens), sequence (P28482 whole entry): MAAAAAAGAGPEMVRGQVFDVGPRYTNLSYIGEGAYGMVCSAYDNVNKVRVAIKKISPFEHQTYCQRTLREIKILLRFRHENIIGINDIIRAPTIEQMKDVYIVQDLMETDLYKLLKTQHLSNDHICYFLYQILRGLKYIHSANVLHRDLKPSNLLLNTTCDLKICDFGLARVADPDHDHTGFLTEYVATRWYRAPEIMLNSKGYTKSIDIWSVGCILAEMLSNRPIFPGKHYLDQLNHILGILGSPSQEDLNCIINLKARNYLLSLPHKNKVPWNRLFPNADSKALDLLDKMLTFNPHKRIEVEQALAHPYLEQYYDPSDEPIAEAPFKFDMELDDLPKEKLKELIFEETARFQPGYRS
Dual specificity protein kinase CLK3 (Homo sapiens), sequence (P49761 whole entry, looked up): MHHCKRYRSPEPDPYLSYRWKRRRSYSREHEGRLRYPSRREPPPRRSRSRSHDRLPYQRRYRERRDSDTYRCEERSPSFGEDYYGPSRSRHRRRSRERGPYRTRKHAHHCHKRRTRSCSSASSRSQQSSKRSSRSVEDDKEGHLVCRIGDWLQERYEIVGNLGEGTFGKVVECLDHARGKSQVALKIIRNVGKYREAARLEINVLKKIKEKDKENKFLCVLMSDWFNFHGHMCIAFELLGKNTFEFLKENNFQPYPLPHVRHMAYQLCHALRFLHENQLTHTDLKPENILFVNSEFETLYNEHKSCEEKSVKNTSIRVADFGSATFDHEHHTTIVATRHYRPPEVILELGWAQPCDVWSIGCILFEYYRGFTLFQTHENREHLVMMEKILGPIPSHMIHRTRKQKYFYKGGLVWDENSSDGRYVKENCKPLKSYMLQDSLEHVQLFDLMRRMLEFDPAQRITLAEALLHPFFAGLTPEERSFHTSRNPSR
Dual specificity tyrosine-phosphorylation-regulated kinase 1B (Homo sapiens), sequence (Q9Y463 whole entry, looked up): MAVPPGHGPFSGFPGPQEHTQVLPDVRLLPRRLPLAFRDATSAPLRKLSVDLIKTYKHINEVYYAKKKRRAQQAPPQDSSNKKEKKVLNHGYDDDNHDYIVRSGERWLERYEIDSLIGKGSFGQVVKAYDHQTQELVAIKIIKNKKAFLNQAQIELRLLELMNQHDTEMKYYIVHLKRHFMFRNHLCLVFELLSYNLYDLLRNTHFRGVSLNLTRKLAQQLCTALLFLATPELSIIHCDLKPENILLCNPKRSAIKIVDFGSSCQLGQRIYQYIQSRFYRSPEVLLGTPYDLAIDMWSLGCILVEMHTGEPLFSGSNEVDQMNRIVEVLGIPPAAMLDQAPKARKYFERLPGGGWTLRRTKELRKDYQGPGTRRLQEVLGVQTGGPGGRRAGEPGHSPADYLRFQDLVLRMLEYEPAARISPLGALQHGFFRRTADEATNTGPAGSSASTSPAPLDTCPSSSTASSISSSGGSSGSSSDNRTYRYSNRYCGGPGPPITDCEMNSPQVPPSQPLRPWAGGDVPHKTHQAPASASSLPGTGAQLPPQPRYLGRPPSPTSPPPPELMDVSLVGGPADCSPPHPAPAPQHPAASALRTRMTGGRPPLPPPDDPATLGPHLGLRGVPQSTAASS

In the case of `CN(c1ccc(NC(=O)Nc2c(Cl)cccc2Cl)cc1)c1ccnc(Nc2cccc(CS(C)(=O)=O)c2)n1`, the inhibition was 1.23% in experiment [1]; -0.53% in [2]; 0.63% in [3]; -0.2% in experiment [4]; 1.52% in experiment [5]; 2.28% in experiment [6]. Moreover, the inhibition was found to be 1.29% in experiment [7]; 4.09% in experiment [8]; 10% in experiment [9]; 4.11% in experiment [10]; 9.63% in experiment [11]; 2.01% in [12]. Moreover, the inhibition is 5.39% in experiment [13]; 7.1% in [14]; 18.4% in [15]; 5.56% in experiment [16]; 8.85% in experiment [17]; 3.03% in [18]. Moreover, the inhibition in [19] turned out to be 2.83%; in experiment [20], 2.56%.
On to `CCc1cccc(CC)c1/C=C/c1cncc(C(=O)NC)c1`, for which the inhibition came to 1.66% in [1]; 1.88% in [2]; 5.03% in [3]; 1.08% in experiment [4]; 3.49% in experiment [5]; 2.13% in experiment [6]. In addition, the inhibition in experiment [7] stood at 2.5%; in [8], 2.14%; in [9] it was 6.98%; in experiment [10], 2.21%; in experiment [11], 7.96%; in experiment [12] it was 1.64%. The inhibition came out at 7.03% in [13]; 1.04% in experiment [14]; 4.82% in experiment [15]; 4.45% in [16]; 7.37% in experiment [17]; 1.29% in experiment [18]. Also, the inhibition was 1% in experiment [19] and 2.05% in experiment [20].
As to `c1ccc(-c2n[nH]cc2-c2ccnc(-c3ccc(OCCN4CCOCC4)cc3)c2)nc1`, the inhibition in experiment [1] is 0.55%; in experiment [2] it was 4.43%; in [3] it was 5.39%; in experiment [4] it was 7.33%; in [5], 6.5%; in experiment [6], -0.9%. The inhibition in experiment [7] is -1.36%; in experiment [8], 5.19%; in experiment [9], 4.57%; in experiment [10] it was 4.18%; in experiment [11] it was 5.85%; in [12], 0.91%. Besides, the inhibition was 2.07% in [13]; 3.43% in [14]; 5.51% in experiment [15]; 0.62% in experiment [16]; 5.45% in experiment [17]; -2.8% in [18]. Also, the inhibition in experiment [19] was -3.16%; in experiment [20], -0.63%.
For the molecule `COC(=O)Nc1nc2ccc(Sc3ccc(NC(=O)Nc4cc(C(F)(F)F)ccc4F)cc3)cc2[nH]1`, the inhibition came out at 2.87% in experiment [1]; 0.92% in [2]; 1.72% in experiment [3]; 1.9% in experiment [4]; 3.2% in experiment [5]; 0.2% in [6]. Also, the inhibition worked out at 0.89% in [7]; 0.12% in [8]; 0.68% in experiment [9]; 2.16% in experiment [10]; 1.89% in experiment [11]; 1.74% in experiment [12]. Further, the inhibition in [13] is 3.89%; in [14] it was 3.14%; in experiment [15] it was 25.5%; in [16], 33.9%; in experiment [17] it was 6.37%; in experiment [18] it was -0.51%. For the same molecule, the inhibition in experiment [19] is -0.71%; in experiment [20], 1.68%.
Take `Cc1ccc(NC(=O)c2ccoc2)cc1-c1ccc(C(=O)NCC2CC2)cc1`: the inhibition in experiment [1] is 0.49%; in experiment [2], 2.62%; in experiment [3] it was 3.4%; in experiment [4] it was -0.58%; in experiment [5], 2.65%; in experiment [6] it was 1.99%. The inhibition in [7] is 0.34%; in experiment [8] it was 11%; in experiment [9] it was 0.83%; in experiment [10], 6.09%; in experiment [11] it was -0.68%; in experiment [12] it was -3.48%. The inhibition in experiment [13] amounted to 0.37%; in experiment [14], 0.84%; in experiment [15] it was 0.22%; in experiment [16], 3.16%; in experiment [17], 2.57%; in [18], 3.2%. Further, the inhibition in [19] worked out at 3.37%; in experiment [20], 2.67%.
As to `COc1ccc2cc(-c3c(-c4ccncc4)nc(-c4ccc(S(C)(=O)=O)cc4C)n3C)ccc2c1`, the inhibition amounted to 2.06% in [1]; 2.19% in [2]; 7.68% in experiment [3]; 0.76% in experiment [4]; 2.36% in [5]; 3.55% in [6]. Further, the inhibition in experiment [7] was 4.35%; in experiment [8] it was 2.9%; in experiment [9], 6.04%; in [10], 2.27%; in [11], 6.76%; in [12], 0.5%. The inhibition in experiment [13] was -0.46%; in experiment [14], -0.03%; in experiment [15], 1.88%; in [16], 4.44%; in experiment [17], 10.1%; in experiment [18] it was 5.2%. The figures for the inhibition in [19] and in [20] were 5.44% and 3.83%, respectively.
`CCC(=O)Nc1ccc(C)c(-c2ccc(C(=O)NCC3CC3)cc2)c1`: the inhibition in [1] is -0.21%; in experiment [2] it was 1.98%; in [3], 3.18%; in experiment [4] it was -0.71%; in experiment [5], 0.18%; in experiment [6] it was 3.11%. Besides, the inhibition in experiment [7] was 2.91%; in experiment [8], 1.84%; in experiment [9] it was 3.42%; in experiment [10] it was 0.54%; in experiment [11] it was 2.31%; in experiment [12], -3.16%. In addition, the inhibition in experiment [13] is -2.43%; in experiment [14] it was 0.11%; in experiment [15] it was 0.55%; in experiment [16] it was 2.92%; in [17] it was 4.2%; in experiment [18], 4.32%. For the same molecule, the values for the inhibition in experiment [19] and in [20] were 4.25% and 2.94%, respectively.
